Experiments:
Assay in all cases: DAPPL (digital affinity profiling via proximity ligation, sequencing); 10 mM Tris-HCl pH 7.5, 50 mM NaCl, 1 mM DTT, 4% glycerol, room temperature, 30 min; GST-TFs on glutathione beads, 16-mer random dsDNA library, 0.1% formaldehyde crosslink after washing; high values mean tight binding
FEV = biological target: T1, FEV (Homo sapiens, UniProt Q99581 1-238); conditions: protein: recombinant; tags: N-terminal GST; dsDNA, one strand shown
T1 sequence: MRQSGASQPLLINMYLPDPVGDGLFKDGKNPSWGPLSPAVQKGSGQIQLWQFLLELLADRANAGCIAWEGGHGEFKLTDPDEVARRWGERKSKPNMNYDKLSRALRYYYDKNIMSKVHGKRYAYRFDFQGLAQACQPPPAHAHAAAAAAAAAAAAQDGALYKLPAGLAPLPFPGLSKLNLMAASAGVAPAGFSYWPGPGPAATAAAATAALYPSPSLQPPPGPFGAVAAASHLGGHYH
Method in brief: (§1)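 Pools of DNA-barcoded human transcription factors, expressed in yeast as GST fusions on glutathione beads and combined with a tag-only sample, were incubated with 200 nmole of a 16-mer random double-stranded DNA library. Incubation took 30 min at room temperature in Tris/NaCl/DTT/glycerol buffer and was followed by washing, 0.1% formaldehyde crosslinking, proximity ligation (BsaI/T4 ligase, 1 h, 37 °C), PCR amplification and sequencing on an Illumina NextSeq500. Binding signal is the ratio of a hexamer's read frequency for a factor to its frequency for the tag-only sample.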

ETV5 = ETV5 (Homo sapiens, UniProt P41161 1-510); conditions: protein: recombinant; tags: N-terminal GST; dsDNA, one strand shown
Sequence of ETV5 (P41161 whole entry): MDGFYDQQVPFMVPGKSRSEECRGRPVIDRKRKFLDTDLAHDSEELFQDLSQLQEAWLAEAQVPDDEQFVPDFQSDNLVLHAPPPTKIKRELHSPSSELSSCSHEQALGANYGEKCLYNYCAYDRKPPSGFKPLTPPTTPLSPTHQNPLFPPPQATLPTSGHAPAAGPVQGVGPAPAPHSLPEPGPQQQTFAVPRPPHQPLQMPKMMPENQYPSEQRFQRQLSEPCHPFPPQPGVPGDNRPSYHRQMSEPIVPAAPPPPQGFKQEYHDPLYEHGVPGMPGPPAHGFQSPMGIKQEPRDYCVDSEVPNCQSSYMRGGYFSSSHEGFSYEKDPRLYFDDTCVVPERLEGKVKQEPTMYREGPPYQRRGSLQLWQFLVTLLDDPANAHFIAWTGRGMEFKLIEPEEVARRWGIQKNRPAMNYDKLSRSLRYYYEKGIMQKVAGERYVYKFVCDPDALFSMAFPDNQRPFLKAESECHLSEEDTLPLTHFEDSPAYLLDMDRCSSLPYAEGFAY
Method in brief: as §1

HSF1 = HSF1 (Homo sapiens, UniProt Q00613 1-529); conditions: protein: recombinant; tags: N-terminal GST; chain copies: 3; dsDNA, one strand shown
Sequence of HSF1 (Q00613 whole entry): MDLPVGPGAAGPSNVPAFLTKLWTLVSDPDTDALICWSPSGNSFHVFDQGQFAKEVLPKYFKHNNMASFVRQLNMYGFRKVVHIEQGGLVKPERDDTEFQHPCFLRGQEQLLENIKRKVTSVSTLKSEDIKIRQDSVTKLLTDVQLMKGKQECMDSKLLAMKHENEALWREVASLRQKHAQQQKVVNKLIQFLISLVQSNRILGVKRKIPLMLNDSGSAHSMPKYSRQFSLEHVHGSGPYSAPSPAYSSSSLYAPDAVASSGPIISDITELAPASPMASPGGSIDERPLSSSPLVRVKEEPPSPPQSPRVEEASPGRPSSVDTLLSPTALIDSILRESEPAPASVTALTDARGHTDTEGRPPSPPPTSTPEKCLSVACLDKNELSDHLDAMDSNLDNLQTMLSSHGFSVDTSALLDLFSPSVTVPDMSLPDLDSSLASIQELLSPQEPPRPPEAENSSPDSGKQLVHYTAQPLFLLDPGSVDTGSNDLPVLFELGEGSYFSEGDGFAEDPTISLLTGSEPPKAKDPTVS
Method in brief: as §1

SPIC = biological target: T2, SPIC (Homo sapiens, UniProt Q8N5J4 1-248); conditions: protein: recombinant; tags: N-terminal GST; dsDNA, one strand shown
T2 sequence: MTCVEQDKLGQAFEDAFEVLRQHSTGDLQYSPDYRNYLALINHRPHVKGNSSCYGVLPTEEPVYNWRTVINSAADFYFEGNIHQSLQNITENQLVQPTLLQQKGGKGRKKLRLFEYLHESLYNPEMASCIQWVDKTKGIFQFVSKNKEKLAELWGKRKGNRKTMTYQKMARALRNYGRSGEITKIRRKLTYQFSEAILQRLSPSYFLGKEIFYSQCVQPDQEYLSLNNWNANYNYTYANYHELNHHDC
Method in brief: as §1

ELF4 = ELF4 (Homo sapiens, UniProt Q99607 1-663); conditions: protein: recombinant; tags: N-terminal GST; dsDNA, one strand shown
Sequence of ELF4 (Q99607 whole entry): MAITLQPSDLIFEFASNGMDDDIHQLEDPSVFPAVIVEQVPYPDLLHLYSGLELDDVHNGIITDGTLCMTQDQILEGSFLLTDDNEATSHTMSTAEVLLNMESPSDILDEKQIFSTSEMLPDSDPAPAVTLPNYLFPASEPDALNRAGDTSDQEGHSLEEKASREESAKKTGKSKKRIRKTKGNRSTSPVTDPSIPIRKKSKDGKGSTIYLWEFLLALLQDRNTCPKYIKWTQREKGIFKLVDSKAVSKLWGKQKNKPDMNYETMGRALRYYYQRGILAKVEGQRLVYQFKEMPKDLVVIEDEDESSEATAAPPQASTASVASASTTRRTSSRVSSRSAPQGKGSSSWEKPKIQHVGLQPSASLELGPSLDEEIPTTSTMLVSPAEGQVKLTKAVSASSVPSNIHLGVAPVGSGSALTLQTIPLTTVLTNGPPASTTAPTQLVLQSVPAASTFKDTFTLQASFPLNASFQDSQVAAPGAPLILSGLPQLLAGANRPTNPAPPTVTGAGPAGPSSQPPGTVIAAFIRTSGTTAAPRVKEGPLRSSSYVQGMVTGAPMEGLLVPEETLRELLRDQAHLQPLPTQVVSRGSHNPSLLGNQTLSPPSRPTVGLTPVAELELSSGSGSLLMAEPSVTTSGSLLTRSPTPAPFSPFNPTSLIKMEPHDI
Method in brief: as §1

ELK4 = biological target: T3, ELK4 (Homo sapiens, UniProt P28324-2 1-405); conditions: protein: recombinant; tags: N-terminal GST; dsDNA, one strand shown
T3 sequence: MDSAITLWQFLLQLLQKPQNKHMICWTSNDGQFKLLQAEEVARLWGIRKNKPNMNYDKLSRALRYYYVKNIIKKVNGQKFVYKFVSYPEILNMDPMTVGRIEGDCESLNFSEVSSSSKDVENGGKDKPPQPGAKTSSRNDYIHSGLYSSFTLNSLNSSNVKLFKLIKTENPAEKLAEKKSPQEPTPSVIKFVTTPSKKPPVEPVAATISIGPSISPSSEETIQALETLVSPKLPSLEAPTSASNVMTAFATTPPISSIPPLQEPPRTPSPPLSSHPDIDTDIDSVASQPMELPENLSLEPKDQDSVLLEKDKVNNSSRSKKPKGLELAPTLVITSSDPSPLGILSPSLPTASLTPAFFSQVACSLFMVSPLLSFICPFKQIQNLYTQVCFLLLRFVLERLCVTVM
Method in brief: as §1

ETV2 = biological target: T4, ETV2 (Homo sapiens, UniProt O00321 1-342); conditions: protein: recombinant; tags: N-terminal GST; dsDNA, one strand shown
T4 sequence: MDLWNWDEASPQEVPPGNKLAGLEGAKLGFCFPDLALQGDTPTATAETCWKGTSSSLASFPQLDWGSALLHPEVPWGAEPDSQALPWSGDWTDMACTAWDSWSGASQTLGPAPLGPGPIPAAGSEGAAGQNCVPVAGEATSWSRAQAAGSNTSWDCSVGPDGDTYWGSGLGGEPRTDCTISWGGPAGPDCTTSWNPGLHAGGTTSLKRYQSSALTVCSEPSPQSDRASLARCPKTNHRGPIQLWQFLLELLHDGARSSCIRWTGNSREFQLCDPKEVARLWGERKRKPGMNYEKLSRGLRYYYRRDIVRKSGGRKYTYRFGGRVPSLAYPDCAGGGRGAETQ
Method in brief: as §1

ELF3 = biological target: T5, ELF3 (Homo sapiens, UniProt P78545 1-371); conditions: protein: recombinant; tags: N-terminal GST; dsDNA, one strand shown
T5 sequence: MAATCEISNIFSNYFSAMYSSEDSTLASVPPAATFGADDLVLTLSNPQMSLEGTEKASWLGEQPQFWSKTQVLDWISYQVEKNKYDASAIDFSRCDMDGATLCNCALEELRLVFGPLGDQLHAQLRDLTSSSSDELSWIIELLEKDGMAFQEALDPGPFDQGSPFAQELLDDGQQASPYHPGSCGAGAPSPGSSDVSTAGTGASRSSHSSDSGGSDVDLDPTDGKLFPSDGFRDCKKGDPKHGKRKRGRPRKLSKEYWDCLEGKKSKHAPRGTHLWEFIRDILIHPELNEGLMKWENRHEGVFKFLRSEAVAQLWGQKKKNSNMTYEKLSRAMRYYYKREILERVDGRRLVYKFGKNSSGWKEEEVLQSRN
Method in brief: as §1

CRX = CRX (Homo sapiens, UniProt O43186 1-299); conditions: protein: recombinant; tags: N-terminal GST; dsDNA, one strand shown
Sequence of CRX (O43186 whole entry): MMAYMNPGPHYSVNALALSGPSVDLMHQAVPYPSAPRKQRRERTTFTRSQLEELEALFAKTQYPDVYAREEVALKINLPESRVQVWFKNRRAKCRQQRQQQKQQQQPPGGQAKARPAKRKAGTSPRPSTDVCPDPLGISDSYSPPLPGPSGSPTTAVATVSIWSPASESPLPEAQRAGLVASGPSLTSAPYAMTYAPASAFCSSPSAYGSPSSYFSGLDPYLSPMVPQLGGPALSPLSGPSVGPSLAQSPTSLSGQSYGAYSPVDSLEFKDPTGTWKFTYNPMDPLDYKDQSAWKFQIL
Method in brief: as §1

ETV1 = ETV1 (Homo sapiens, UniProt P50549 1-477); conditions: protein: recombinant; tags: N-terminal GST; dsDNA, one strand shown
Sequence of ETV1 (P50549 whole entry): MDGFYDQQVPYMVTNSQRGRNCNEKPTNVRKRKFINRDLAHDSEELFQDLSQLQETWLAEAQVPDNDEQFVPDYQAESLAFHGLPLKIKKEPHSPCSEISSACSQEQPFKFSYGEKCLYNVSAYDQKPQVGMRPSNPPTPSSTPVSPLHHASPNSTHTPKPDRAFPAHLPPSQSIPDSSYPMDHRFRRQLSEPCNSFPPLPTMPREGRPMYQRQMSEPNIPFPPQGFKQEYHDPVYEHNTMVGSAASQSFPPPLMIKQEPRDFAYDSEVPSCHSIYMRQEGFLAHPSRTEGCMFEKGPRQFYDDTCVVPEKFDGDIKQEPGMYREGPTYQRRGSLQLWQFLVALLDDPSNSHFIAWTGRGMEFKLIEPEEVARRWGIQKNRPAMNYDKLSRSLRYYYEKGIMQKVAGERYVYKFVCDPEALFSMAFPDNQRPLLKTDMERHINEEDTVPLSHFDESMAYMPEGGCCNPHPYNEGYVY
Method in brief: as §1

Sequence	binding signal (FEV)	binding signal (ETV5)	binding signal (HSF1)	binding signal (SPIC)	binding signal (ELF4)	binding signal (ELK4)	binding signal (ETV2)	binding signal (ELF3)	binding signal (CRX)	binding signal (ETV1)
AATTAC	1.25 fold enrichment (6-mer frequency, TF over GST control)	1.28 fold enrichment (6-mer frequency, TF over GST control)	1.43 fold enrichment (6-mer frequency, TF over GST control)	1.33 fold enrichment (6-mer frequency, TF over GST control)	1.24 fold enrichment (6-mer frequency, TF over GST control)	1.27 fold enrichment (6-mer frequency, TF over GST control)	1.38 fold enrichment (6-mer frequency, TF over GST control)	1.36 fold enrichment (6-mer frequency, TF over GST control)	1.74 fold enrichment (6-mer frequency, TF over GST control)	1.34 fold enrichment (6-mer frequency, TF over GST control)
AGAATT	1.08 fold enrichment (6-mer frequency, TF over GST control)	1.13 fold enrichment (6-mer frequency, TF over GST control)	2.2 fold enrichment (6-mer frequency, TF over GST control)	1.24 fold enrichment (6-mer frequency, TF over GST control)	1.24 fold enrichment (6-mer frequency, TF over GST control)	1.2 fold enrichment (6-mer frequency, TF over GST control)	1.06 fold enrichment (6-mer frequency, TF over GST control)	1.04 fold enrichment (6-mer frequency, TF over GST control)	1.76 fold enrichment (6-mer frequency, TF over GST control)	1.16 fold enrichment (6-mer frequency, TF over GST control)
CCAATC	1.11 fold enrichment (6-mer frequency, TF over GST control)	1.16 fold enrichment (6-mer frequency, TF over GST control)	1.13 fold enrichment (6-mer frequency, TF over GST control)	1.24 fold enrichment (6-mer frequency, TF over GST control)	1.19 fold enrichment (6-mer frequency, TF over GST control)	1.18 fold enrichment (6-mer frequency, TF over GST control)	1.16 fold enrichment (6-mer frequency, TF over GST control)	1.11 fold enrichment (6-mer frequency, TF over GST control)	1.33 fold enrichment (6-mer frequency, TF over GST control)	1.13 fold enrichment (6-mer frequency, TF over GST control)
TCCTCG	1.37 fold enrichment (6-mer frequency, TF over GST control)	1.51 fold enrichment (6-mer frequency, TF over GST control)	1.54 fold enrichment (6-mer frequency, TF over GST control)	1.45 fold enrichment (6-mer frequency, TF over GST control)	1.51 fold enrichment (6-mer frequency, TF over GST control)	1.41 fold enrichment (6-mer frequency, TF over GST control)	1.66 fold enrichment (6-mer frequency, TF over GST control)	1.53 fold enrichment (6-mer frequency, TF over GST control)	1.37 fold enrichment (6-mer frequency, TF over GST control)	1.65 fold enrichment (6-mer frequency, TF over GST control)
TATGAA	1.14 fold enrichment (6-mer frequency, TF over GST control)	1.12 fold enrichment (6-mer frequency, TF over GST control)	1.21 fold enrichment (6-mer frequency, TF over GST control)	1.4 fold enrichment (6-mer frequency, TF over GST control)	1.26 fold enrichment (6-mer frequency, TF over GST control)	1.13 fold enrichment (6-mer frequency, TF over GST control)	1.17 fold enrichment (6-mer frequency, TF over GST control)	1.29 fold enrichment (6-mer frequency, TF over GST control)	1.25 fold enrichment (6-mer frequency, TF over GST control)	1.14 fold enrichment (6-mer frequency, TF over GST control)
CCGTCT	1.3 fold enrichment (6-mer frequency, TF over GST control)	1.36 fold enrichment (6-mer frequency, TF over GST control)	1.29 fold enrichment (6-mer frequency, TF over GST control)	1.45 fold enrichment (6-mer frequency, TF over GST control)	1.37 fold enrichment (6-mer frequency, TF over GST control)	1.4 fold enrichment (6-mer frequency, TF over GST control)	1.32 fold enrichment (6-mer frequency, TF over GST control)	1.25 fold enrichment (6-mer frequency, TF over GST control)	1.26 fold enrichment (6-mer frequency, TF over GST control)	1.38 fold enrichment (6-mer frequency, TF over GST control)
TTCTCC	1.63 fold enrichment (6-mer frequency, TF over GST control)	1.49 fold enrichment (6-mer frequency, TF over GST control)	1.98 fold enrichment (6-mer frequency, TF over GST control)	1.37 fold enrichment (6-mer frequency, TF over GST control)	1.51 fold enrichment (6-mer frequency, TF over GST control)	1.63 fold enrichment (6-mer frequency, TF over GST control)	1.39 fold enrichment (6-mer frequency, TF over GST control)	1.4 fold enrichment (6-mer frequency, TF over GST control)	1.51 fold enrichment (6-mer frequency, TF over GST control)	1.45 fold enrichment (6-mer frequency, TF over GST control)

From article PMC7862700, “An all-to-all approach to the identification of sequence-specific readers for epigenetic DNA modifications on cytosine”
